Measurements published in PubChem BioAssay (NCATS).
Inconclusive results are not listed. The source made the active and inactive calls. Calls follow the shape of the dose curve; as a rule, active = well fitted inhibition curve with a large enough effect; inconclusive = small, poorly fitted or top-dose-only effect; inactive = flat fitted curve, though single readings scatter.
% is scaled to controls: 0 for no effect and ±100 for the full control effect.

Assay: Drug repurposing screens with cells derived from glioblastoma tumor samples (AID 1345199); also: nearly all actives have a fitted effect of over 40% in size
Settings: GBM patient neurospheres viability, ATP luminescence, 48 h; at 20 µM (top of the series); tumour line C
How it was run: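 Four patient lines of CD133+ GBM neurospheres were screened at several concentrations; hits were retested in those lines plus three slower-growing GBM lines, using 48-hour treatment and ATP-based viability.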
With CCC(=O)O[C@@](Cc1ccccc1)(c1ccccc1)[C@@H](C)CN(C)C the activity, negative = cell killing was 2.51% (inactive). For C[C@]12CCC(=O)C=C1C=C[C@@H]1[C@@H]2CC[C@@]2(C)[C@H]1CC[C@@]2(O)CCC(=O)O, the activity, negative = cell killing was 15.7% (inactive). For Clc1ccc(C(Cn2ccnc2)OCc2csc3c(Cl)cccc23)c(Cl)c1 (stereo not drawn), the activity, negative = cell killing was 2.67% (inactive). For CC(=O)O[C@H]1CC[C@@]2(C)C(=CC[C@@H]3[C@@H]2CC[C@]2(C)C(=O)CC[C@@H]32)C1, the activity, negative = cell killing was -28.7% (inactive).

Same assay, conditions: GBM patient neurospheres viability, ATP luminescence, 48 h; at 21.2 µM (top of the series); tumour line B
With CCC(=O)O[C@@](Cc1ccccc1)(c1ccccc1)[C@@H](C)CN(C)C the activity, negative = cell killing was -6.39% (inactive). For C[C@]12CCC(=O)C=C1C=C[C@@H]1[C@@H]2CC[C@@]2(C)[C@H]1CC[C@@]2(O)CCC(=O)O, the activity, negative = cell killing was -2.69% (inactive). With Clc1ccc(C(Cn2ccnc2)OCc2csc3c(Cl)cccc23)c(Cl)c1 (stereo not drawn) the activity, negative = cell killing was -18.1% (inactive). For CC(=O)O[C@H]1CC[C@@]2(C)C(=CC[C@@H]3[C@@H]2CC[C@]2(C)C(=O)CC[C@@H]32)C1, the activity, negative = cell killing was -3.53% (inactive).
